Several values for one entry are separate records, joined by “and”; a condition that tells them apart may be missing. Identical values can stand only once. Inconclusive results are not listed. Activity calls are given as the source filed them. Unless noted, calls come from the whole dose curve; as a rule, active = well fitted curve in the direction sought with a large enough effect in the repeat runs; inconclusive = weak or mixed curves; inactive = no such curve, though single readings can be large; an effect the other way counts as inactive or inconclusive.

Consider 27 compounds from PubChem BioAssay (Tox21).

Assay [1] is described as follows: qHTS assay to identify small molecule antagonists of the peroxisome proliferator-activated receptor delta (PPARd) signaling pathway - cell viability counter screen (AID 743213). Note: nearly all actives have a fitted effect of over 50% in size. Note: potency is the fitted concentration of half-maximal effect. Put shortly: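 PPARd-bla HEK293H cells were treated with compounds plus agonist L165041 (300 nM final) for 17 h at 37 C. Viability was then read in the same wells by CellTiter-Glo luminescence after 30 min at room temperature.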

In assay [2] the target is Bile acid receptor (Homo sapiens) (UniProt Q96RI1). The assay is described as follows: qHTS assay to identify small molecule agonists of the farnesoid-X-receptor (FXR) signaling pathway (AID 743220; active = well fitted activation curve with a large enough effect in the signal ratio in the repeat runs, not every such curve was filed as active; the % refers to the signal ratio). Put shortly:
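FXR-UAS-bla HEK 293T cells carrying a UAS-driven beta-lactamase reporter were plated for 5 h at 37C/5% CO2, then exposed to DMSO-dissolved Tox21 10K compounds for 16 h at 37C. A LiveBLAzer B/G FRET substrate was loaded for 2 h at room temperature before fluorescence reading.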
In general terms: qHTS replaces the single test concentration by a dilution series.

Assay [3] in a line: qHTS assay to identify small molecule antagonists of the farnesoid-X-receptor (FXR) signaling pathway - cell viability counter screen (AID 743221; active = well fitted cell-killing curve with a large enough effect in the repeat runs, not every such curve was filed as active; note: nearly all actives have a fitted effect of over 50% in size; note: potency is the fitted concentration of half-maximal effect). The essentials:
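Luminescence from CellTiter-Glo measures cytotoxicity in GeneBLAzer FXR-UAS-bla HEK 293T cells. Cells were exposed to compounds with 50 uM chenodeoxycholic acid (final) for 16 h at 37 C, in wells also used for the reporter readout.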

The target in assay [4] is Vitamin D3 receptor (Homo sapiens) (UniProt P11473). The assay is described as follows: qHTS assay to identify small molecule agonists of the vitamin D receptor (VDR) signaling pathway (AID 743222; calls by dose curve). The essentials: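 Cells carrying a VDR-driven beta-lactamase reporter are seeded at 2,000 per well and rested 4 h. Compounds in DMSO are added for 16 h at 37C, and FRET substrate fluorescence is measured after 2 h at room temperature.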
Vitamin D3 receptor (Homo sapiens), sequence (P11473 whole entry, looked up): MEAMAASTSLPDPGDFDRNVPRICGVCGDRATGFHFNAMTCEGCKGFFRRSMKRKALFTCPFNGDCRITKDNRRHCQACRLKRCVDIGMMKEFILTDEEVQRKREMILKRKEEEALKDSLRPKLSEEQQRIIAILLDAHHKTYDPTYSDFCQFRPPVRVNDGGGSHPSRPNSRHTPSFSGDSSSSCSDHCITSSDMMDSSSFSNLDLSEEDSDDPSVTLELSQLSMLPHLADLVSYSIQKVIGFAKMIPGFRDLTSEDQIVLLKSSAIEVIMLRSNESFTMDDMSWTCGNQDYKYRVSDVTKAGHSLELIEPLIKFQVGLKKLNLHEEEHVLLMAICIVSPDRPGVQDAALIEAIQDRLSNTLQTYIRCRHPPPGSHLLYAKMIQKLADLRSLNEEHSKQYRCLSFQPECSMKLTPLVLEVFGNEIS

A short description of assay [5]: qHTS assay to identify small molecule agonists of the farnesoid-X-receptor (FXR) signaling pathway - cell viability counter screen (AID 743218). Note: nearly all actives have a fitted effect of over 45% in size. Note: potency is the fitted concentration of half-maximal effect. The essentials: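 Cells were seeded, left 5 h at 37 C and 5% CO2, then dosed with compound in DMSO for 16 h. After the beta-lactamase FRET read, CellTiter-Glo was added and luminescence measured 30 min later.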
Assay [6] in a line: qHTS assay to identify small molecule agonists of the vitamin D receptor (VDR) signaling pathway - cell viability counter screen (AID 743224). Note: nearly all actives have a fitted effect of over 50% in size. Note: potency is the fitted concentration of half-maximal effect. The essentials:
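Cells: VDR-bla, 2,000/well, settled 4 h. Treatment: compounds in DMSO, 16 h, 37C/5% CO2. Readout: CellTiter-Glo luminescence after 30 min RT.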

The target of assay [7] is Vitamin D3 receptor (Homo sapiens) (UniProt P11473). Kind of assay: qHTS assay to identify small molecule antagonists of the vitamin D receptor (VDR) signaling pathway (AID 743223; active = well fitted inhibition curve with a large enough effect in the signal ratio in the repeat runs, not every such curve was filed as active; the % refers to the signal ratio; note: potency is the fitted concentration of half-maximal effect). Put shortly:
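Antagonist mode uses 1alpha,25-dihydroxyvitamin D3 at 3 nM final as stimulus. VDR-bla cells receive compounds in DMSO, incubate 16 h at 37C, then a beta-lactamase FRET substrate for 2 h at room temperature before fluorescence measurement.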

For assay [8], the target named is Bile acid receptor (Homo sapiens) (UniProt Q96RI1). The assay is described as follows: qHTS assay to identify small molecule antagonists of the farnesoid-X-receptor (FXR) signaling pathway (AID 743217; active = well fitted inhibition curve with a large enough effect in the signal ratio in the repeat runs, not every such curve was filed as active; the % refers to the signal ratio). Put shortly:
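Cells carrying a UAS-driven beta-lactamase reporter (GeneBLAzer FXR-UAS-bla HEK 293T) were plated and rested 5 h at 37 °C. Compounds in DMSO were added alongside chenodeoxycholic acid agonist at 50 uM final and left 16 h at 37 °C before FRET substrate readout.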

Assay [9] addresses Peroxisome proliferator-activated receptor delta (Homo sapiens) (UniProt Q03181). The assay is described as follows: qHTS assay to identify small molecule antagonists of the peroxisome proliferator-activated receptor delta (PPARd) signaling pathway (AID 743215; active = well fitted inhibition curve with a large enough effect in the signal ratio in the repeat runs, not every such curve was filed as active; the % refers to the signal ratio;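 note: cells stimulated with agonist L165041 at 300 nM final during compound exposure; series mostly up to about 62 µM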). Put shortly:
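Cells: HEK293H with a UAS-driven beta-lactamase reporter responsive to PPARd. Compounds were co-added with L165041 (300 nM, final) and incubated 17 h at 37 C before a 2 h room-temperature FRET substrate step and fluorescence reading.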

Bile acid receptor (Homo sapiens), sequence (Q96RI1 whole entry, looked up): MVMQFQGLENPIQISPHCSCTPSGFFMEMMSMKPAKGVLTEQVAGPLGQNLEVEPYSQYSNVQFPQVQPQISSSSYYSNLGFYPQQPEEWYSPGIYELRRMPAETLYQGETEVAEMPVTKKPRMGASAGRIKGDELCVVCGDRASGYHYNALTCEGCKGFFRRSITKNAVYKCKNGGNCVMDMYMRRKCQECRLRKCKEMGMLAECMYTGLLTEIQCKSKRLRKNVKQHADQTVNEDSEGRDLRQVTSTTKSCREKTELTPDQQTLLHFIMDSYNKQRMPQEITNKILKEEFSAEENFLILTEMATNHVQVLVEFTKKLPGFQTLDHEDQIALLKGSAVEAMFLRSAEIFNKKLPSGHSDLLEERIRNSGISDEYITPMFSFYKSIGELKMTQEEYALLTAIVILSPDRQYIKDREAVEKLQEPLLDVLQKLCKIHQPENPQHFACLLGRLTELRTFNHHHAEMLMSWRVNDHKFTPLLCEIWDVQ
Peroxisome proliferator-activated receptor delta (Homo sapiens), sequence (Q03181 whole entry, looked up): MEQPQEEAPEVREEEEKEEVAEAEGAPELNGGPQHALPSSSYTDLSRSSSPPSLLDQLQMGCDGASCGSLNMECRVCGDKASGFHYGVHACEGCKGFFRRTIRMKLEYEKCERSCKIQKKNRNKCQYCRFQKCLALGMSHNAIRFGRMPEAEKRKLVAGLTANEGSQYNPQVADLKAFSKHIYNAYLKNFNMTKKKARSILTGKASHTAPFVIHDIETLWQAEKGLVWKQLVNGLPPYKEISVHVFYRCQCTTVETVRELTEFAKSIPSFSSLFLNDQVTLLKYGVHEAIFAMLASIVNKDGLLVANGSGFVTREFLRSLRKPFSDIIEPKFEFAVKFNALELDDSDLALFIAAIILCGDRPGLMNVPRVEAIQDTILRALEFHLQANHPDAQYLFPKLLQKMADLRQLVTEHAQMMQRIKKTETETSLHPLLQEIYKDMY

In the case of `BrC(Br)C(Br)(Br)Br`, the Potency in assay [1] was 39.1 µM (active). For the same compound, in [2], the compound was called inactive. Moreover, the Potency result in [3] and in assay [4] was “inactive” throughout.

Take `O=CC(Br)(Br)Br`: the Potency was 48.8 µM (active) in assay [1], 13.8 µM (active) in [5], 24.5 µM (active) in assay [3] and 17.3 µM (active) in assay [6].

`N#CC(Cl)Cl`: the Potency result in assay [1], in assay [5], in assay [4], in [7] and in assay [6] was “inactive” each time.

On to `FC(F)(F)c1cccc(C2=CCN(CCc3ccc4ccccc4c3)CC2)c1`, for which the Potency result in [1], in assay [8], in [3], in assay [4] and in [7] was “inactive” each time. Besides, in assay [2], the outcome was inactive.

Turning to `CCOCCOC(C)=O`, the Potency entry in assay [1], in [5], in assay [3] and in assay [4] was “inactive” each time.

With `CN(C)C(=S)S`, the Potency is 5.45 µM (active) and 7.76 µM (active) in [1]; 0.386 µM (active) in assay [5]; 612 nM (active) and 4.36 µM (active) in assay [3]; 50 µM (active) and 1.09 µM (active) and 9.77 µM (active) in assay [6]. For the same compound, in [7], the Potency result was “inactive”.

For `COc1cc(N)c(Cl)cc1C(=O)NC1CN2CCC1CC2` (stereo unspecified), the Potency entry in assay [1], in [5] and in assay [6] was “inactive” each time.

For the compound `CCCCCCCCCCCCCC[P+](CCCCCC)(CCCCCC)CCCCCC` (tested in a mixture with another compound), the Potency in assay [1] is 11 µM (active); in [5], 7.76 µM (active); in [3] it was 6.92 µM (active); in assay [6], 3.09 µM (active).

In the case of `CCN(CC)C(=S)[S-].CCN(CC)C(=S)[S-].[Zn+2]`, the Potency in assay [1] was 0.433 µM (active); in [5], 3.44 µM (active); in assay [3], 6.86 µM (active); in assay [6], 0.217 µM (active).

Take `ClC1=C(Cl)[C@]2(Cl)[C@H]3[C@H]([C@H]4C=C[C@H]3C4)[C@@]1(Cl)C2(Cl)Cl`: the Potency result in assay [1], in assay [5], in assay [3] and in assay [6] was “inactive” each time.

In the case of `CC(C)[C@H](C(=O)OC(C#N)c1cccc(Oc2ccccc2)c1)c1ccc(OC(F)F)cc1` (stereo partly specified), the Potency entry in [1], in [3], in assay [4] and in assay [6] was “inactive” each time. Moreover, the compound was classed as inactive in [2].

As to `[Cl][Sb]([Cl])[Cl]`, the Potency result in assay [1], in assay [5] and in assay [6] was “inactive” in each case.

Take `CCN`: the Potency entry in assay [1] and in [5] was “inactive” in each case.

With `COc1cccc2c1C(=O)c1c(O)c3c(c(O)c1C2=O)C[C@@](O)(C(=O)CO)CC3OC1CC(N2CCOC(OC)C2)C(O)C(C)O1` (stereo partly specified), the Potency entry in assay [1], in [5], in assay [3] and in assay [6] was “inactive” each time.

For `C[C@@H]1CC[C@@]2(OC1)O[C@H]1[C@@H](O)[C@H]3[C@@H]4CC[C@H]5C[C@@H](O[C@@H]6O[C@H](CO)[C@H](O[C@@H]7O[C@H](CO)[C@@H](O)[C@H](O[C@@H]8OC[C@@H](O)[C@H](O)[C@H]8O)[C@H]7O[C@@H]7O[C@H](CO)[C@@H](O)[C@H](O[C@@H]8O[C@H](CO)[C@@H](O)[C@H](O)[C@H]8O)[C@H]7O)[C@H](O)[C@H]6O)[C@H](O)C[C@]5(C)[C@H]4CC[C@]3(C)[C@H]1[C@@H]2C`, the Potency is 4.63 µM (active) in [1], 26.1 µM (active) in assay [5], 32.8 µM (active) in assay [7] and 8.24 µM (active) in [6]. Also, in assay [4], the Potency entry was “inactive”.

Consider `Nc1ccccc1C(=O)Oc1ccc2ccccc2c1`, for which the Potency result in [1], in assay [8], in assay [3], in assay [7] and in assay [6] was “inactive” each time. The call in assay [2] was inactive.

For the compound `O=c1[nH]c2ccccc2n1C1CCN(CCCC(c2ccc(F)cc2)c2ccc(F)cc2)CC1`, the Potency in assay [1] was 21.9 µM (active) and 29.8 µM (active); in assay [5], 21.9 µM (active); in assay [6], 21.9 µM (active). Besides, the compound was called inactive in assay [2].

Consider `CCC[CH2][Sn]([CH2]CCC)([CH2]CCC)[O]C(=O)c1ccccc1`, for which the Potency is 1.38 µM (active) in assay [1], 0.616 µM (active) in [5] and 0.692 µM (active) in assay [6].

Consider `CC(=O)[O-].[Tl+]`, for which the Potency entry in assay [1], in assay [5], in [3] and in assay [6] was “inactive” each time.

With `CC(C)[C@H](C(=O)O[C@H](C#N)c1cccc(Oc2ccccc2)c1)c1ccc(Cl)cc1`, the Potency entry in [1] and in assay [3] was “inactive” throughout.

Consider `CC(C)(O)c1cnn2c(-c3ccc(F)c(-c4c(F)cccc4C#N)c3)cnc2n1`, for which the Potency entry in assay [1] was “inactive”. The Potency in assay [6] was 27.5 µM (active).

Consider `Oc1c(Cl)c(Cl)cc(Cl)c1Cl`, for which the Potency result in [9] is “inactive”.

For the compound `C[C@]12CC[C@H]3[C@@H](CCC4=CC(=O)CC[C@@]43C)[C@@H]1CC[C@@H]2O`, the Potency entry in assay [1] and in [6] was “inactive” each time.

As to `CC(C)CC(C)N` (stereo unspecified), the Potency result in assay [9], in [5], in assay [3] and in assay [6] was “inactive” each time.

`C[C@@H]1O[C@@H](O[C@@H]2C=C3CC[C@@H]4[C@H](CC[C@]5(C)[C@@H](c6ccc(=O)oc6)CC[C@]45O)[C@@]3(C)CC2)[C@H](O)[C@H](O)[C@H]1O`: the figures for the Potency in [1], in [3] and in assay [6] were 0.0119 µM (active), 0.0106 µM (active) and 0.0133 µM (active), respectively.

Turning to `COP(=S)(OC)Oc1cc(Cl)c(Br)cc1Cl`, the Potency entry in assay [1], in [4], in assay [7] and in assay [6] was “inactive” each time. For the same compound, the outcome in [2] was inactive.

`CCCCCCCCCC[N+](C)(C)CCCCCCCCCC`: the results for the Potency in assay [1], in [7] and in [6] were 19.5 µM (active), 43.6 µM (active) and 19.5 µM (active), respectively.
